In the library only some 2.3% were active in any assay of this set; here they are far more common.
HSP90 refold inh: blocks HSP90-mediated luciferase refolding in reticulocyte lysate | inhibition, % at 5.6 µM | Rabbit reticulocyte lysate, luciferase refolding luminescence, 3 h | 290,000 tested, 0.91% active;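 active means inhibition above the screen-wide mean plus 3 SD, computed separately per campaign, cut at about 16% in these data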;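 further: 0% = DMSO wells and 100% = 60 µM geldanamycin wells; inhibitors lower the luminescence because luciferase stays unfolded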
SENP8 block-1: inhibitors of human SENP8 protease; 330,000 tested, 1.2% active; Q96LD8; inhibition, % at 10 µM; purified SENP8, Z-RLRGG-aminoluciferin cleavage, luminescence; AID 2540; in the data active means inhibition above about 50%
LGR2 inh: inhibitors of bursicon-induced Drosophila LGR2 receptor cAMP signaling; HEK293 LGR2, CRE-luciferase, bursicon-stimulated, 4 h; inhibition, % at 9.99 µM; 380,000 tested, 0.35% active;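 active means drop in luminescence signal, shown as inhibition above about 50% in the replicate tests, limit read from the data, passing the limit was not always enough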;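 further: agonist challenge used bursicon conditioned medium at about half maximal strength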
SENP6 inh: SENP6 protease inhibition | 330,000 tested, 1.8% active | Q9GZR1 | AID 2599 | Recombinant SENP6 catalytic domain, aminoluciferin luminescence | inhibition, % at 10 µM;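 active means inhibition above about 50% at the single tested dose, limit read from the data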;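 further: plate controls were DMSO wells with enzyme for no effect and DMSO wells lacking enzyme for full effect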
Target sequence (Q9GZR1 628-1112 limits assumed): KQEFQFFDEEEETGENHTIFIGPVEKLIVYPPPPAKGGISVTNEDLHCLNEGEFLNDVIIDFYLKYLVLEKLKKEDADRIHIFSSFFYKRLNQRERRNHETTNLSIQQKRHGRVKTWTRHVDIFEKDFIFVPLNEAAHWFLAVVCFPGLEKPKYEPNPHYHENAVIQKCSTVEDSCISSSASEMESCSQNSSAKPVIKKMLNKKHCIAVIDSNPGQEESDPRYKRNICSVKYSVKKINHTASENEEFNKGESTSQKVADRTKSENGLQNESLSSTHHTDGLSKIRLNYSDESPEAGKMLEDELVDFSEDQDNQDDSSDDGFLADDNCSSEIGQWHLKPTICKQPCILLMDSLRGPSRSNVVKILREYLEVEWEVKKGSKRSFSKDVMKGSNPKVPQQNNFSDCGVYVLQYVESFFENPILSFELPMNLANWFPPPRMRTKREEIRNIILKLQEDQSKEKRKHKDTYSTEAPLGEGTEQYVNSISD
SENP8 block-2: inhibitors of human SENP8 protease; recombinant SENP8, Nedd8 substrate fluorescence; Q96LD8; 360,000 tested, 0.64% active; inhibition, % at 20 µM; in the data active means inhibition mostly above about 40%, no sharp cut-off; inactive means mostly below about 27%
SENP7 block: blocks the human protease SENP7 | Q9BQF6 | recombinant SENP7, Z-RLRGG-aminoluciferin luminescence, 40 min | inhibition, % at 5 µM | 330,000 tested, 1.5% active | AID 434973;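 active means inhibition above about 50% at the single test dose, limit read from the data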;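 further: plate controls were DMSO with enzyme for no effect and no enzyme buffer wells for full effect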
SENP8 conf: confirmation of human SENP8 protease inhibitors; shares compounds with SENP7 block; Recombinant SENP8, Z-RLRGG-aminoluciferin luminescence, 60 min; inhibition, % at 12.5 µM; 6,200 tested, 40% active; AID 488912;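 active means mean inhibition across replicates above about 50%, limit read from the data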
SENP6 confirm: confirmation of human SENP6 protease inhibitors. inhibition, % at 12.5 µM. AID 488915. 6,200 tested, 58% active. shares compounds with SENP7 block. recombinant SENP6, Z-RLRGG-aminoluciferin luminescence
SENP7 confirm: human SENP7 inhibition, confirmed | shares compounds with SENP7 block | recombinant SENP7, Z-RLRGG-aminoluciferin luminescence, 40 min | inhibition, % at 12.5 µM | 6,200 tested, 69% active | AID 488917
Casp3 SENP sel: selectivity test for SENP inhibitors: human caspase-3 inhibition; shares compounds with SENP7 block; purified caspase-3, Z-DEVD-aminoluciferin luminescence, 60 min; inhibition, % at 12.5 µM; 6,200 tested, 60% active; AID 488918;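 active means mean inhibition above about 50%, limit read from the data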;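 further: plate controls were enzyme with DMSO for no effect and wells without caspase-3 for full effect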
Luc interf: interferes with luciferase luminescence in SENP counter-screen; Pre-incubated SENP8/Z-RLRGG-aminoluciferin, luciferase luminescence interference; 6,200 tested, 39% active; shares compounds with SENP7 block; AID 488919; inhibition, % at 12.5 µM;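 active means mean inhibition above about 50% when retested at one dose, limit read from the data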;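 further: plate controls were DMSO wells with completed reaction for no effect and substrate without enzyme for full effect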
Active calls of the source: *; · = not tested or not shown.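 How the source made its calls, unless noted: active means mean inhibition above about 50% in the one-dose retest (limit read from the data); inactive means the rest.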

SMILES	HSP90 refold inh	SENP8 block-1	LGR2 inh	SENP6 inh	SENP8 block-2	SENP7 block	SENP8 conf	SENP6 confirm	SENP7 confirm	Casp3 SENP sel	Luc interf
N#C/C(=C/c1ccc(O)c(O)c1)c1nc2ccccc2[nH]1	0	70*	-5	80*	-86	72*	82*	81*	94*	78*	15
Cc1ccc(/C=C/C(=O)c2ccccc2)cc1	7	26	-28	78*	17	40	51*	60*	64*	4	65*
O=C(Nc1ccncc1)C1COc2ccccc2O1 (stereo not drawn)	2	0	·	0	21	-6	·	·	·	·	·
N#C[C@H]1[C@H](c2ccc(C3=CCCCC3)cc2)[C@@H](CO)N1C(=O)NC1CCCCC1	·	·	-5	·	·	·	·	·	·	·	·
C[C@@H]1CN([C@H](C)CO)S(=O)(=O)c2ccc(Br)cc2O[C@@H]1CN(C)C(=O)CN(C)C	·	·	2	·	·	·	·	·	·	·	·
O=C(Nc1ccc2ncccc2c1)c1cccc(Br)c1	-2	29	-106	53*	7	22	41	37	65*	24	38
O=C(/C=C/c1ccccc1Cl)c1ccc(O)cc1	0	82*	-32	90*	22	73*	8	-4	-1	14	55*
COc1c(/C=N/NC(N)=S)c(C)nn1-c1ccccc1	5	70*	-2	-1	0	9	-20	-14	-8	-7	-8
O=C1/C(=C\c2ccc(O)cc2)SC(=S)N1/N=C/c1ccc(O)cc1	3	90*	-8	98*	24	83*	16	10	44	48	57*
O=C(Nc1ccccc1)c1ccc(-c2ccccc2)s1	3	35	-52	45	-19	84*	22	44	39	67*	17
CC(=O)OCC(=O)C1CCC2C3CC=C4CC(O)CCC4(C)C3CCC12C (stereo not drawn)	·	-5	-2	-16	8	0	·	·	·	·	·
COc1cc(NS(=O)(=O)c2ccc(NC(=O)/C(=C/c3ccccc3Cl)NC(=O)c3ccccc3)cc2)nc(OC)n1	-1	3	-10	64*	17	4	-20	-17	-3	-7	-5
COc1ccc2c(c1OC)C(=O)OC2Nc1nc(-c2cc3cc([N+](=O)[O-])ccc3oc2=O)cs1 (stereo not drawn)	-2	52*	-34	60*	11	65*	-7	-9	2	22	5
O=C1N/C(=C\c2ccc(O)cc2)C(=O)c2ccccc21	9	94*	22	96*	25	85*	93*	97*	97*	84*	40
CCOC(=O)c1ccc(NC(=O)c2ccccc2C)cc1	-3	58*	-30	70*	6	65*	69*	59*	87*	54*	55*
C=CCn1c(SCC(=O)Nc2ccc(NC(=O)c3ccco3)c(OC)c2)nnc1-c1ccncc1	-2	-4	·	74*	1	13	-24	-20	-11	-12	-8
O=C(N/N=C/c1c[nH]c2ccccc12)c1cc(Br)ccc1O	-5	1	-16	-24	-216	-3	·	·	·	·	·
CC(=O)N1[C@H](CO)[C@H]2c3ccccc3N(S(=O)(=O)c3ccccc3F)C[C@H]21	·	·	9	·	·	·	·	·	·	·	·
COc1ccc(NC(=O)N2CCCc3ccccc32)cc1	2	2	·	2	14	9	·	·	·	·	·
O=C(c1ccc(F)cc1)N1[C@@H]2CNc3ccccc3[C@@H]2[C@@H]1CO	·	·	-5	·	·	·	·	·	·	·	·
Cc1oncc1C(=O)Nc1ccc(C(F)(F)F)cc1	0	68*	-22	78*	-2	76*	12	67*	94*	76*	63*
O=Cc1ccc(N2Cc3ccccc3C2)cc1	-4	54*	-26	68*	-45	43	26	55*	81*	66*	12
CCOc1ccc(/C=C2\SC(=S)N(NS(=O)(=O)c3ccccc3)C2=O)cc1OC	0	-4	-4	-8	27	-1	·	·	·	·	·
COc1cccc2cc(-c3cn4ccc(C)cc4n3)c(=O)oc12	8	23	-32	46	-69	50*	0	4	13	12	4
CCOC(=O)C(Oc1ccc(=O)n(-c2ccccc2)n1)C(C)=O (stereo not drawn)	-1	-5	·	-22	10	84*	7	10	7	4	2
SMILES	HSP90 refold inh	SENP8 block-1	LGR2 inh	SENP6 inh	SENP8 block-2	SENP7 block	SENP8 conf	SENP6 confirm	SENP7 confirm	Casp3 SENP sel	Luc interf
Cc1cccc(NC(=S)NNC(=O)c2ccccc2OC(F)F)c1	1	5	·	21	4	16	·	·	·	·	·
O=C1/C(=C/c2cccs2)Sc2ccccc21	-2	81*	-34	86*	-213	93*	3	41	58*	39	26
O=C(c1ccc(Cl)cc1)c1coc2ccc(O)cc12	5	78*	·	86*	13	77*	7	88*	99*	73*	2
Cc1occc1C(=O)Nc1cccc(C(=O)O)c1	13	91*	·	96*	8	96*	95*	95*	101*	72*	93*
O=C(N=C1N=C2C=CC=CN2Cc2ccccc21)c1ccc(S(=O)(=O)N2CCCC2)cc1	-1	6	-34	50	7	42	·	·	·	·	·
Cc1ccc(-c2nnc(N)o2)cc1	0	3	20	-6	14	0	·	·	·	·	·
Cc1ccc(S(=O)(=O)N(C)C[C@H]2OCCCC[C@@H](C)Oc3ccc(NC(=O)NC(C)C)cc3C(=O)N([C@@H](C)CO)C[C@@H]2C)cc1	·	·	14	·	·	·	·	·	·	·	·
C[C@@H]1CCCCO[C@@H](CN(C)CC2CCCCC2)[C@@H](C)CN([C@@H](C)CO)C(=O)c2cc(NC(=O)C3CCCCC3)ccc2O1	·	·	4	·	·	·	·	·	·	·	·
COc1ccc(/C=C/C(=O)c2ccc(OC)cc2OC)cc1	-6	-17	-13	-22	30	-6	·	·	·	·	·
CC(C)(O)C#Cc1ccc([C@@H]2[C@@H](CO)N3CCCCN(C(=O)c4ccncc4)C[C@H]23)cc1	·	·	4	·	·	·	·	·	·	·	·
COc1ccc(C2C(C(C)=O)=C(O)C(=O)N2c2cccnc2)c(OC)c1 (stereo not drawn)	3	3	·	6	3	11	·	·	·	·	·
